{"source": "the supplement of paper PMC10127200", "note": "Counter-ions that a name gives are not always drawn."}
{"test_system": "786-O", "test": "Euclidean distance of Cell Painting phenotypic profile (signed KS, 77 features) to DMSO centroid (dimensionless distance); higher = stronger phenotypic change vs DMSO (phenoactivity)", "conditions": "48 h; 5 or 10 uM (library dependent)", "how_it_was_run": "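Phenoactivity is computed as Euclidean distance to the median vehicle profile. The profiles, drawn from 77 Harmony features scored as signed Kolmogorov-Smirnov statistics versus same-plate vehicle wells, were corrected for plate position, correlation-weighted and replicate-averaged at the top dose. Stained cells were imaged confocally at 20X (9 fields/well) after 48 h with library compounds at 10 or 5 uM, 0.1% DMSO final, in five cancer lines and a healthy fibroblast line.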"}
{"smiles": "CN1[C@@H]2CC[C@H]1C[C@@H](OC(=O)C(CO)c1ccccc1)C2", "note": "(some centres undefined) [Atropine sulfate monohydrate]", "Euclidean distance": 0.718}
{"smiles": "CN1CCN(c2nc3ccccc3nc2Cl)CC1", "Euclidean distance": 0.803}
{"smiles": "O=C([O-])C(Cl)Cl.[Na+]", "note": "[Sodium dichloroacetate (DCA)]", "Euclidean distance": 0.79}
{"smiles": "CC(Cc1ccc(O)cc1)NCC(O)c1cc(O)cc(O)c1", "note": "(centres undefined) [Fenoterol hydrobromide]", "Euclidean distance": 0.772}
{"smiles": "CCC(COC(=O)c1cc(OC)c(OC)c(OC)c1)(c1ccccc1)N(C)C", "note": "(centres undefined) [Trimebutine]", "Euclidean distance": 0.93}
{"smiles": "O=C/C=C/c1ccccc1", "note": "[Cinnamaldehyde]", "Euclidean distance": 1}
{"smiles": "COc1ccc2c(c1)[nH]c1c(C)nccc12", "note": "[Harmine hydrochloride]", "Euclidean distance": 1.41}
{"smiles": "CC(=O)OCC1=C(C(=O)O)N2C(=O)[C@@H](N)[C@H]2SC1", "note": "[7-Aminocephalosporanic acid]", "Euclidean distance": 1.45}
{"smiles": "CN1c2ccccc2C(NCCCCCCC(=O)O)c2ccc(Cl)cc2S1(=O)=O", "note": "(centres undefined) [Tianeptine sodium]", "Euclidean distance": 1.2}
{"smiles": "CCCN1C[C@H](CSC)C[C@@H]2c3cccc4[nH]cc(c34)C[C@H]21", "note": "[Pergolide Mesylate]", "Euclidean distance": 1.01}
{"smiles": "CC[C@H]1[C@@H]2C[C@H]3[C@@H]4N(C)c5ccccc5[C@]45C[C@@H]([C@@H]2[C@H]5O)N3[C@@H]1O", "note": "[Ajmaline]", "Euclidean distance": 1.39}
{"smiles": "Cc1cccc(C)c1NC1=NCCCS1", "note": "[Xylazine]", "Euclidean distance": 1.17}
{"smiles": "Cn1c(CCCC(=O)O)nc2cc(N(CCCl)CCCl)ccc21", "note": "[Bendamustine]", "Euclidean distance": 0.99}
{"smiles": "C[C@@H]1CC[C@@]2(OC1)O[C@H]1C[C@H]3[C@@H]4CC=C5C[C@@H](O[C@@H]6O[C@H](CO)[C@@H](O[C@@H]7O[C@@H](C)[C@H](O)[C@@H](O)[C@H]7O)[C@H](O)[C@H]6O[C@@H]6O[C@@H](C)[C@H](O)[C@@H](O)[C@H]6O)CC[C@]5(C)[C@H]4CC[C@]3(C)[C@H]1[C@@H]2C", "note": "[Dioscin]", "Euclidean distance": 1.76}
